# Measured values taken from PubChem BioAssay (Tox21).
# “And” between values parts separate entries of the source, which are not always exact repeats. Equal entries are not always repeated. Results filed as inconclusive are left out. Where a call stands in place of a potency, no number is given. Unmarked numbers belong to inactive results. The source made the active and inactive calls. The call rests on the fitted dose curve; in most records, active means well fitted cell-killing curve with a large enough effect in the repeat runs; inconclusive means weak or mixed curves, or effect the other way; inactive means flat fitted curve, though single readings scatter.
# Legend:
# [1] = cAMP Responsive Elements (CRE) small molecule antagonists, cell-based qHTS assay: qHTS cell viability counter screen (AID 2060913); further: nearly all actives have a fitted effect of over 40% in size
# Outline: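 Cytotoxicity counter screen multiplexed with the CRE-bla antagonist read: HEK293T cells in DMEM with dialyzed FBS and 25 mM HEPES were treated 3 hrs under 0.25 uM final NKH477, then viability measured by CellTiter-Glo luminescence.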
# [2] = cAMP Responsive Elements (CRE) small molecule agonists, cell-based qHTS assay: qHTS cell viability counter screen (AID 2060914);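 further: viability read after 3 h of compound exposure; nearly all actives have a fitted effect of over 50% in size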
# Outline: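 Cells are seeded and incubated 18 h, treated with compounds in DMSO for 3 h, read for the bla reporter, then given CellTiter-Glo; luminescence is measured after 30 min at room temperature.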
# Potency means the concentration at half of the fitted maximal effect.
Compound,Potency [1],Potency [2],"viability change, negative = cytotoxic [1]","activity change, negative = cytotoxicity [2]"
Cc1ccn2nc(S(=O)(=O)Nc3c(F)cccc3F)nc2n1,inactive,inactive,,
Fc1ccc(Oc2ccnc3cc(Cl)cc(Cl)c23)cc1,inactive,inactive,,
N#Cc1ccncc1,inactive,inactive,,
BrCCc1ccccc1,inactive,inactive,,
O=NN1CCN(N=O)CC1,inactive,inactive,,
CCCCn1cc[n+](C)c1,inactive,inactive,,
Oc1c(Cl)c(Cl)cc(Cl)c1Cl,inactive,inactive,,
OCCSCSCCO,inactive,inactive,,
CCOc1ccc(N)cc1,inactive,inactive,,
CCN(CC)C(=O)C(C)Oc1cccc2ccccc12 (stereo not given),inactive,inactive,,
CCC(C)(C#N)N=NC(C)(C#N)CC (stereo not given),inactive,inactive,,
COC[C@@H](NC(C)=O)C(=O)NCc1ccccc1,inactive,inactive,,
Oc1ccc(Cl)cc1Cl,inactive,inactive,,
NCC(CC(=O)O)c1ccc(Cl)cc1 (stereo not given),,,-0.747% [at 0.349 µM],-9.73% [at 0.349 µM]
Cc1cc(Cl)ccc1OCC(=O)O,inactive,inactive,,
C=CC(=O)OCCCCO,inactive,inactive,,
CC(C)(C)C(O)(CCc1ccc(Cl)cc1)Cn1cncn1 (stereo not given),inactive,inactive,,
CCC(C)c1cc(C(C)(C)C)cc(-n2nc3ccccc3n2)c1O (stereo not given),inactive,inactive,,
Nc1ccc(-c2ccc(N)c(Cl)c2)cc1Cl,inactive,inactive,,
COc1cc(OC)nc(Oc2cccc(Oc3nc(OC)cc(OC)n3)c2C(=O)O)n1,inactive,inactive,,

Compound,Potency [1],Potency [2],"viability change, negative = cytotoxic [1]","activity change, negative = cytotoxicity [2]"
CS/C(C)=N/OC(=O)N(C)SN(C)C(=O)O/N=C(\C)SC,inactive,inactive,,
ClC1(Cl)C2(Cl)C3(Cl)C4(Cl)C(Cl)(Cl)C5(Cl)C3(Cl)C1(Cl)C5(Cl)C24Cl (stereo not given),inactive,inactive,,
CCOP(=S)(OCC)SCSC(C)(C)C,inactive,inactive,,
C=CC=O,inactive,inactive,,
C=CCc1cc(OC)c2c(c1)OCO2,inactive,inactive,,
CC1(C)CN=C(NN=C(/C=C/c2ccc(C(F)(F)F)cc2)/C=C/c2ccc(C(F)(F)F)cc2)NC1,inactive,inactive,,
O=P1(NCCCl)OCCCN1CCCl (stereo not given),inactive,inactive,,
CC(C)(c1ccccc1)c1cc(-n2nc3ccccc3n2)c(O)c(C(C)(C)c2ccccc2)c1,inactive,inactive,,
C=COC(C)=O,inactive,inactive,,
CCOS(C)(=O)=O,inactive,inactive,,
O=C1CC(=O)NC(=O)N1,inactive,inactive,,
O=C(Cc1ccccc1)OCc1ccccc1,inactive,inactive,,
Nc1ccc([N+](=O)[O-])cc1[N+](=O)[O-],inactive,inactive,,
CN1CCc2cc3c(cc2C1O)OCO3 (stereo not given),inactive,inactive,,
CC(=O)[O-].CC(=O)[O-].O.O.[Cd+2],53.7 µM (active),inactive,,
CCCCCC[n+]1ccccc1,inactive,inactive,,
O=C(Cc1ccccc1)c1ccccc1,inactive,inactive,,
C=CCN=C=S,inactive,inactive,,
CC[N+]1(CCOC(=O)C(O)(c2ccccc2)c2ccccc2)CCCCC1,inactive,inactive,,
CN1CCC(N(Cc2ccccc2)c2ccccc2)CC1,inactive,inactive,,

Compound,Potency [1],Potency [2],"viability change, negative = cytotoxic [1]","activity change, negative = cytotoxicity [2]"
CCOP(=S)(OCC)SCS(=O)(=O)CC,inactive,inactive,,
Nc1ccccc1-c1ccccc1,inactive,inactive,,
Cn1cc[n+](C)c1 (tested in a mixture with another compound),inactive,inactive,,
O=C1C(=O)c2cccc3cccc1c23,inactive,inactive,,
NNC(=O)c1cccnc1,inactive,inactive,,
Cc1nnc2n1-c1sc(CCc3ccc(CC(C)C)cc3)cc1C(c1ccccc1Cl)=NC2C (stereo not given),inactive,inactive,,
N#CS,inactive,inactive,,
CCC(CC)Nc1c([N+](=O)[O-])cc(C)c(C)c1[N+](=O)[O-],inactive,inactive,,
C=CCc1ccc2c(c1)OCO2,inactive,inactive,,
CCOP(=S)(OCC)SCSc1cc(Cl)ccc1Cl,inactive,inactive,,
Nc1nc(=S)[nH][nH]1,inactive,inactive,,
Cc1cc(-c2cc(C)c(N)c(C)c2)cc(C)c1N,inactive,inactive,,
C[C@@H](Oc1ccc(Cl)cc1Cl)C(=O)O,inactive,inactive,,
CC(=O)[O][Hg][c]1ccccc1,12.1 µM (active) and 12.2 µM (active) and 16.8 µM (active),10.8 µM (active) and 13.7 µM (active),,
CC(O)CN1CCN(CC(=O)[O-])CCN(CC(=O)[O-])CCN(CC(=O)[O-])CC1.[Gd+3] (stereo not given),inactive,inactive,,
CN(C)c1ccc(N)cc1,inactive,inactive,,
CCCN(CCC)c1c([N+](=O)[O-])cc(C(C)C)cc1[N+](=O)[O-],inactive,inactive,,
C[C@H]1O[C@H](OC2[C@@H](O)[C@@H](O)C(O)[C@H](O)[C@H]2O)[C@@H](N)C[C@@H]1N=C(N)C(=O)O (stereo not given in full),inactive,inactive,,
Clc1cccc2ccccc12,inactive,inactive,,
N#CC(O)c1ccccc1 (stereo not given),inactive,inactive,,
